Source: PubChem BioAssay (several laboratories)
CYP2C19 act: activators of human cytochrome P450 2C19; P33261; recombinant CYP2C19, luciferin-H EGE luminescence; stronger effect = higher value; 0 = fully inhibited enzyme, 1 = untreated enzyme; activation factor at 5 µM; 96,000 tested, under 10 active; AID 1025;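 active means activation factor of at least 2 at 5 µM in the primary screen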;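 further: 0 = wells with 2.5 mM tranylcypromine and 1 = vehicle-only wells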
Target sequence (P33261 whole entry, looked up): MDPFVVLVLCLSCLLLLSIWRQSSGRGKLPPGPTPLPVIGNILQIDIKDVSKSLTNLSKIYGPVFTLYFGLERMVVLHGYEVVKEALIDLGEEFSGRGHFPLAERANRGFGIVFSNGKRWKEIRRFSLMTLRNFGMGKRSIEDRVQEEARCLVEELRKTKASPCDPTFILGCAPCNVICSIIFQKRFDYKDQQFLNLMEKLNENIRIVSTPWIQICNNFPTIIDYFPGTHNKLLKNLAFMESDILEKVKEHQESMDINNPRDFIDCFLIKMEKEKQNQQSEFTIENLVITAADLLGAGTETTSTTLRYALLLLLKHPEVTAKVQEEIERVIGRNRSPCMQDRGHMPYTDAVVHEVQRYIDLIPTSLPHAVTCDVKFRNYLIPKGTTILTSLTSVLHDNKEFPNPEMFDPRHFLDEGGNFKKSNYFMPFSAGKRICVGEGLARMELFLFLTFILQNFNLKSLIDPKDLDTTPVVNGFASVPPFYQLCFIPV
CYP2C9 act: activators of human CYP2C9. hit rate 1.4% among 96,000. activation factor at 5 µM. P11712. recombinant CYP2C9, luciferin-H conversion, luminescence; stronger effect = higher value; factor 1 = untreated enzyme, 0 = blocked;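 active means activation factor of 2 or more for CYP2C9 at a 5 µM dose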;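 further: 0 = sulfaphenazole-blocked wells and 1 = vehicle-only wells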
CYP2C9 inh: blocks human cytochrome P450 2C9 | P11712 | CYP2C9 Supersomes, luciferin-H conversion, luminescence | inhibition, % at 5 µM | hit rate 20% among 96,000;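 active means blocking of liver enzyme CYP2C9 beyond about 50% at 5 µM, limit read from the data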
CYP2C19 inhib: blocks human cytochrome P450 2C19; P33261; CYP2C19 Supersomes, luciferin-H EGE luminescence, 30 min; inhibition, % at 5 µM; hit rate 21% among 96,000; AID 778;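 active means CYP2C19 inhibition above a set limit at 5 µM in the primary screen, cut at about 50% in these data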;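 further: plate controls were negative control wells for no effect and 2.5 mM tranylcypromine positive control for full effect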
PostGolgi ctrl: inhibits growth of the yeast control strain. efflux-deficient yeast background strain, growth absorbance A615, 16 h. inhibition, % at 10 µM. hit rate 5% among 98,000. AID 738
PostGolgi yeast: growth inhibition of a yeast mutant, post-Golgi transport screen. hit rate 0.9% among 98,000. post-Golgi transport phenotypic cell assay. inhibition, % at 10 µM;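 further: yeast cells grown in 1536-well plates; yeast grown about 18 h at 30C before absorbance read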
* = called active by the depositor. Sampled rows, rich in hits. Any-hit rate of the full collection: about 32%. Unless noted, no stated cut-off is given here; in the data, active means inhibition above about 30%; inactive means the rest.

How did Nc1cccc(NC(=O)c2cccs2)c1 do in these assays?
CYP2C19 act: 1.1; CYP2C9 act: 1; CYP2C9 inh: 2; CYP2C19 inhib: -8; PostGolgi ctrl: 9; PostGolgi yeast: -6

How did Cc1ccc(N2CCN(C(=O)CNS(=O)(=O)c3ccc(Br)s3)CC2C)cc1 (stereo unspecified) do in these assays?
CYP2C19 act: 0.5; CYP2C9 act: 0.6; CYP2C9 inh: 38; CYP2C19 inhib: 52*; PostGolgi ctrl: 20; PostGolgi yeast: 24

Results for COCCCNS(=O)(=O)c1ccc2c(c1)OCCO2 ?
CYP2C19 act: 0.2; CYP2C9 act: 1.5; CYP2C9 inh: -51; CYP2C19 inhib: 78*; PostGolgi ctrl: 6; PostGolgi yeast: -2

What do the screens show for `COc1ccc2nc(-c3ccco3)c(-c3ccco3)nc2c1`?
CYP2C19 act: 0.7; CYP2C9 act: 0.4; CYP2C9 inh: 56*; CYP2C19 inhib: 35; PostGolgi ctrl: 11; PostGolgi yeast: 13

How did CCOC(=O)Cc1cn2c(=O)cc(CSCC(=O)Nc3ccc(C)c(C)c3)nc2s1 do in these assays?
CYP2C19 act: 0.8; CYP2C9 act: 0.3; CYP2C9 inh: 74*; CYP2C19 inhib: 21; PostGolgi ctrl: -6; PostGolgi yeast: -7

How did O=S(=O)(c1ccc(Br)s1)N1CCN(Cc2ccc3c(c2)OCO3)CC1 do in these assays?
CYP2C19 act: 0.1; CYP2C9 act: 0; CYP2C9 inh: 97*; CYP2C19 inhib: 89*; PostGolgi ctrl: 26; PostGolgi yeast: 2

What do the screens show for `COc1cc2c(cc1NC(=O)C(c1ccccc1)c1ccccc1)CCCC2`?
CYP2C19 act: 0.2; CYP2C9 act: 0; CYP2C9 inh: 96*; CYP2C19 inhib: 83*; PostGolgi ctrl: 5; PostGolgi yeast: -8

How did O=C(CCS(=O)(=O)c1cccc2nsnc12)N1CCN(Cc2ccc3c(c2)OCO3)CC1 do in these assays?
CYP2C19 act: 0.9; CYP2C9 act: 0.9; CYP2C9 inh: 5; CYP2C19 inhib: 6; PostGolgi ctrl: 3; PostGolgi yeast: 10

Results for Cc1nc2cc(NC(=O)N3CCC(c4ccccc4)C3)ccc2n1C (stereo unspecified) ?
CYP2C19 act: 0.8; CYP2C9 act: 0.8; CYP2C9 inh: 18; CYP2C19 inhib: 23; PostGolgi ctrl: 10; PostGolgi yeast: 2

What do the screens show for `COc1ccc(OC)c(CNCCNC(=O)c2ccco2)c1`?
CYP2C19 act: 0.3; CYP2C9 act: 0.9; CYP2C9 inh: 13; CYP2C19 inhib: 73*; PostGolgi ctrl: 3; PostGolgi yeast: -5

Results for CCOC(=O)C1CCCN(Cc2ccccc2Cl)C1 (stereo unspecified) ?
CYP2C19 act: 0.2; CYP2C9 act: 0.8; CYP2C9 inh: 24; CYP2C19 inhib: 80*; PostGolgi ctrl: 12; PostGolgi yeast: -7

What do the screens show for `O=S(=O)(O)c1nc2ccccc2n1CCOc1ccccc1`?
CYP2C19 act: 1; CYP2C9 act: 0.7; CYP2C9 inh: 34; CYP2C19 inhib: 4; PostGolgi ctrl: -3; PostGolgi yeast: 0

How did CC(=O)OCc1c(C(F)(F)F)nn(C)c1SCc1ccc(Cl)cc1 do in these assays?
CYP2C19 act: 0; CYP2C9 act: 0.4; CYP2C9 inh: 62*; CYP2C19 inhib: 99*; PostGolgi ctrl: 29; PostGolgi yeast: 11

How did CCn1c(-c2ccc3ncccc3c2)n[nH]c1=S do in these assays?
CYP2C19 act: 0.7; CYP2C9 act: 1; CYP2C9 inh: 3; CYP2C19 inhib: 26; PostGolgi ctrl: 4; PostGolgi yeast: 19

Results for COc1ccc(/C=C/C(=O)c2ccc(NC(=O)c3cccs3)cc2)cc1OC ?
CYP2C19 act: 0.7; CYP2C9 act: 0.3; CYP2C9 inh: 72*; CYP2C19 inhib: 34; PostGolgi ctrl: 54*; PostGolgi yeast: -8

How did Cc1sc(NC(=O)c2ccco2)c(C(c2cccnc2)N2CCN(C)CC2)c1C (stereo unspecified) do in these assays?
CYP2C19 act: 0.9; CYP2C9 act: 0.8; CYP2C9 inh: 23; CYP2C19 inhib: 9; PostGolgi ctrl: 15; PostGolgi yeast: -4

How did COc1ccc(/C=C(/C(=O)c2ccc(Cl)cc2Cl)n2cncn2)cc1 do in these assays?
CYP2C19 act: 0.2; CYP2C9 act: 0.1; CYP2C9 inh: 91*; CYP2C19 inhib: 77*; PostGolgi ctrl: 33*; PostGolgi yeast: 85*

What do the screens show for `Nc1nc2n(n1)C(c1ccc(F)cc1)CC(c1ccc(F)cc1)N2` (stereo unspecified)?
CYP2C19 act: 0.3; CYP2C9 act: 0.9; CYP2C9 inh: 9; CYP2C19 inhib: 71*; PostGolgi ctrl: -4; PostGolgi yeast: -1

Results for Cc1cccc(-n2ncc3c(NCCN4CCOCC4)ncnc32)c1 ?
PostGolgi ctrl: 4; PostGolgi yeast: -5

How did c1coc(-c2nc(-c3ccco3)c(-c3ccco3)nc2-c2ccco2)c1 do in these assays?
CYP2C19 act: 1; CYP2C9 act: 0.8; CYP2C9 inh: 17; CYP2C19 inhib: 4; PostGolgi ctrl: 4; PostGolgi yeast: 4

Results for Nn1c(SCC(=O)Nc2ccc3c(c2)OCO3)nnc1-c1ccncc1 ?
CYP2C19 act: 1; CYP2C9 act: 0.8; CYP2C9 inh: 22; CYP2C19 inhib: -2; PostGolgi ctrl: -1; PostGolgi yeast: 13

How did CCN1C(=O)C2(/C(=C(\O)c3ccc4c(c3)OCCO4)C(=O)C(=O)N2CCCOC)c2ccccc21 (stereo unspecified) do in these assays?
CYP2C19 act: 1.1; CYP2C9 act: 1; CYP2C9 inh: 2; CYP2C19 inhib: -12; PostGolgi ctrl: 4; PostGolgi yeast: 4

Results for Nc1nnnn1/N=C/c1ccccn1 ?
CYP2C19 act: 1.1; CYP2C9 act: 1; CYP2C9 inh: -4; CYP2C19 inhib: -5; PostGolgi ctrl: 5; PostGolgi yeast: -6

How did Cn1nnnc1SCc1nc2ccccc2[nH]1 do in these assays?
CYP2C19 act: 0.6; CYP2C9 act: 0.9; CYP2C9 inh: 10; CYP2C19 inhib: 37; PostGolgi ctrl: 10; PostGolgi yeast: 2

What do the screens show for `CCCCCc1nc(N)c(C#N)c(-c2ccco2)c1CCCC`?
CYP2C19 act: 1.1; CYP2C9 act: 0.9; CYP2C9 inh: 12; CYP2C19 inhib: -12; PostGolgi ctrl: 8; PostGolgi yeast: -2

What do the screens show for `COCCN(Cc1cc2cc3c(cc2[nH]c1=O)OCO3)C(=O)c1cccs1`?
CYP2C19 act: 0.7; CYP2C9 act: 0.9; CYP2C9 inh: 5; CYP2C19 inhib: 34; PostGolgi ctrl: 0; PostGolgi yeast: -1

Results for O=C(c1ccccc1)N1CCN(S(=O)(=O)N2CCCCC2)CC1 ?
CYP2C19 act: 0.1; CYP2C9 act: 0.5; CYP2C9 inh: 49; CYP2C19 inhib: 87*; PostGolgi ctrl: 44*; PostGolgi yeast: -6

Results for O=S(=O)(Cc1ccccc1)N1CCCCCC1 ?
CYP2C19 act: 0.3; CYP2C9 act: 1; CYP2C9 inh: -5; CYP2C19 inhib: 66*; PostGolgi ctrl: 8; PostGolgi yeast: 8
